Drawing on PubChem BioAssay (Tox21), this text covers outcome and Potency for 6 compounds.

Assay [1] has as its target Progesterone receptor (Homo sapiens) (UniProt P06401). Put plainly: qHTS assay to identify small molecule agonists of the progesterone receptor (PR) signaling pathway (AID 1346784; calls by dose curve; further: nearly all actives have a fitted effect of over 30% in size). A digest of the protocol:
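Reporter assay, GripTite PR-UAS-bla HEK 293T cells: 16 hr exposure to DMSO-dissolved compounds at 37C, 5% CO2, in steroid-depleted (2% charcoal-stripped FBS) medium; beta-lactamase measured by FRET fluorescence.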
(In general: In qHTS, concentration-response curves come from the screen itself.)

Assay [2] shares this target. Put plainly: qHTS assay to identify small molecule antagonists of the progesterone receptor (PR) signaling pathway (AID 1346795; active means well fitted inhibition curve with a large enough effect in the signal ratio in the repeat runs, not every such curve was filed as active; the % refers to the signal ratio). A digest of the protocol:
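Stimulus R5020 at 1 nM final; cells HEK293T PR-UAS-bla; medium with 2% charcoal-stripped FBS; compound exposure 16 hr at 37C, 5% CO2; detection by FRET beta-lactamase substrate, 2 hr, room temperature.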

A short description of assay [3]: qHTS assay to identify small molecule antagonists of the progesterone receptor (PR) signaling pathway - cell viability counter screen (AID 1346798). Further: series mostly up to about 92 µM; nearly all actives have a fitted effect of over 50% in size. A digest of the protocol:
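In the same plates used for the beta-lactamase readout, cell viability of compound- and R5020-treated PR-UAS-bla HEK293T cells (16 hr, 37C) was assessed by CellTiter-Glo luminescence.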

A short description of assay [4]: qHTS assay to identify small molecule agonists of the progesterone receptor (PR) signaling pathway - cell viability counter screen (AID 1346799; calls by dose curve; further: nearly all actives have a fitted effect of over 45% in size). The method, boiled down:
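Multiplexed viability read: CellTiter-Glo luminescence, 30 min RT, following LiveBLAzer FRET measurement on PR-UAS-bla HEK293T cells exposed to compounds 16 hr.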

Assay [5] in a line: qHTS assay to identify small molecule antagonists of the TGF-beta/Smad signaling pathway - cell viability counter screen (AID 1346824). Further: nearly all actives have a fitted effect of over 50% in size. The method, boiled down: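 SBE-bla HEK 293T cells were plated overnight at 37 C, then given compounds in DMSO plus TGF-beta1 (added as 0.25 ng/mL solution) for 5 hr. After the bla read, CellTiter-Glo was added to the same wells and luminescence read after 30 min at room temperature.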

Assay [6] in a line: qHTS assay to identify small molecule agonists of the TGF-beta/Smad signaling pathway - cell viability counter screen (AID 1346829). Further: top concentration of the series differs between compounds; nearly all actives have a fitted effect of over 45% in size. A digest of the protocol: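 Luminescence from CellTiter-Glo, read after a 30 min room-temperature incubation, gives cell viability of SBE-bla HEK 293T cells treated 5 hr with compounds at 37 C.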
Assay [7] can be described thus: qHTS assay to identify small molecule agonists of the TGF-beta/Smad signaling pathway (AID 1346859; active means well fitted activation curve with a large enough effect in the signal ratio in the repeat runs, not every such curve was filed as active; the % refers to the signal ratio; further: series mostly up to about 77 µM). A digest of the protocol:
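Screening used HEK 293T SBE-bla cells at 4,000/well. Test agents: 5 hr, 37 C. Detection: FRET substrate, 2 hr RT, then excitation 405 nm with emissions at 460 and 530 nm.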

In assay [8] the target is Thyrotropin-releasing hormone receptor (Homo sapiens) (UniProt P34981). Put plainly: qHTS assay to identify small molecule antagonists of the thyrotropin-releasing hormone receptor (TRHR) signaling pathway (AID 1346877; active means well fitted inhibition curve with a large enough effect in the repeat runs, not every such curve was filed as active; further: series mostly up to about 51 µM). A digest of the protocol: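 In this cell-based calcium flux format, HEK293 cells expressing TRHR received test compound for 5 min before the agonist TRH (1 nM final). Dye loading lasted 2 h at 37 °C.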

Assay [9] shares this target. Nature of the assay: qHTS assay to identify small molecule agonists of the thyrotropin-releasing hormone receptor (TRHR) signaling pathway (AID 1346891; calls by dose curve; further: series mostly up to about 58 µM). The method, boiled down: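 Readout was intracellular calcium fluorescence in TRHR-Hek293 cells. Cells were incubated 18 h, dye-loaded 2 h at 37 °C, and treated with compound in agonist mode.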
A short description of assay [10]: Caspase-3/7 induction in HepG2 cells by small molecules, qHTS assay (AID 1346978). Further: nearly all actives have a fitted effect of over 15% in size. The method, boiled down: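 Wild-type HepG2 cells (2,000/well) were settled 5 h at 37 C, 5% CO2, then exposed to compounds in DMSO for 17 h. Caspase-3/7 activity was read by luminescence 30 min after adding Caspase-Glo 3/7 reagent at room temperature.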
Assay [11] is described as follows: Caspase-3/7 induction in CHO-K1 cells by small molecules, qHTS cell viability counter screen (AID 1346979). Further: nearly all actives have a fitted effect of over 35% in size. Further: potency means the concentration at half of the fitted maximal effect. The method, boiled down:
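Following a 5hr settling period, CHO-K1 cells at 1,500 per well received DMSO-dissolved compounds. Cell viability was quantified 16hr later by CellTiter-Fluor fluorescence, measured after 1hr with reagent at 37C.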

Assay [12] can be described thus: Caspase-3/7 induction in CHO-K1 cells by small molecules, qHTS assay (AID 1346980). Further: nearly all actives have a fitted effect of over 15% in size. A digest of the protocol: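 Wild-type cells were seeded at 1,500 per well and settled 5 hr at 37 C, 5% CO2, then exposed to DMSO-dissolved compounds for 17 hr. Caspase-Glo 3/7 reagent was added, and luminescence was read after 30min at room temperature.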
The nature of assay [13]: Caspase-3/7 induction in HepG2 cells by small molecules, qHTS cell viability counter screen (AID 1346981). Further: series mostly up to about 92 µM; nearly all actives have a fitted effect of over 30% in size. The method, boiled down: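 Counter screen for cytotoxicity: HepG2 exposed 16 hr to compounds, then CellTiter-Fluor viability signal (fluorescence, 1 hr reagent incubation).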
For assay [14], the target named is Nuclear receptor subfamily 1 group I member 2 (Homo sapiens) (UniProt O75469). Put plainly: Human pregnane X receptor (PXR) small molecule agonists, qHTS assay (AID 1346982). Further: nearly all actives have a fitted effect of over 35% in size. Further: potency means the concentration at half of the fitted maximal effect. The method, boiled down:
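Luminescence (ONE-Glo, 30 min RT) after 24 hr compound exposure of PXR-Luc HepG2 cells; cells rested 5 hr post-plating in 5% charcoal-stripped FBS medium.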

The target of assay [15] is Cytochrome P450 2D6 (Homo sapiens) (UniProt P10635). Nature of the assay: Cytochrome P450 Family 2 Subfamily D Member 6 (CYP2D6) small molecule antagonists: luciferase reporter qHTS assay (AID 1671196). Further: series mostly up to about 120 µM; nearly all actives have a fitted effect of over 50% in size. A digest of the protocol: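 Inhibition of CYP2D6 was gauged by loss of luminescence, since light produced tracks the luciferin generated from a proluciferin substrate. A 10 min room-temperature preincubation preceded 1 h NADPH-supported turnover.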
A general note: Reporter assays use an easily measured gene product as a stand-in for the process of interest.

Assay [16] deals with Cytochrome P450 2C19 (Homo sapiens) (UniProt P33261). Nature of the assay: Cytochrome P450 Family 2 Subfamily C Member 19 (CYP2C19) small molecule antagonists: luciferase reporter qHTS assay (AID 1671197). Further: series mostly up to about 120 µM; nearly all actives have a fitted effect of over 65% in size. The method, boiled down:
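CYP2C19 P450-Glo, 1536-well qHTS. Cpd + enzyme/proluciferin substrate 10 min RT; + NADPH regen, 37C 1 h; stop with luciferin detection reagent, 20 min RT, luminescence (RLU). Pos ctrl ketoconazole.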

Assay [17] is described as follows: Human pregnane X receptor (PXR) small molecule agonists, qHTS cell viability counter screen (AID 1346977). Further: nearly all actives have a fitted effect of over 50% in size. Further: potency means the concentration at half of the fitted maximal effect. A digest of the protocol: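 In each well, the PXR reporter HepG2 line was checked for viability: CellTiter-Fluor reagent added 23hr post-dosing, fluorescence read after 1hr incubation at 37C.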

A number with no mark means an inactive call. Records with an inconclusive call do not appear. Active and inactive are the calls of the source. Unless noted, the call rests on the fitted dose curve; in most records, active means well fitted curve in the direction sought with a large enough effect in the repeat runs; inconclusive means weak or mixed curves; inactive means no such curve, though single readings can be large; an effect the other way counts as inactive or inconclusive.

Cytochrome P450 2C19 (Homo sapiens), sequence (P33261 whole entry, looked up): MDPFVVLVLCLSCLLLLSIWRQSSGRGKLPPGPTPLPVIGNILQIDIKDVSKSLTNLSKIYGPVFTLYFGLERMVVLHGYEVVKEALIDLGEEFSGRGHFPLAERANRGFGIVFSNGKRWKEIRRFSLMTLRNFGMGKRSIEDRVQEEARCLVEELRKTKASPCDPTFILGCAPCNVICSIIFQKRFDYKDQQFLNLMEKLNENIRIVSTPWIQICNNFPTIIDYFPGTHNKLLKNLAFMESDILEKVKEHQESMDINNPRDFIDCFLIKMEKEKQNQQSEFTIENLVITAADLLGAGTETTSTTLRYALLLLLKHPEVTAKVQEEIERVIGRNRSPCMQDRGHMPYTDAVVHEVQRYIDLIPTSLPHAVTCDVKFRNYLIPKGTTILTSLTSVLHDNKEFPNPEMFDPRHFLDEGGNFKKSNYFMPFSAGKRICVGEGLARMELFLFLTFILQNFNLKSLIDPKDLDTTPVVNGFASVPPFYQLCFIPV
Thyrotropin-releasing hormone receptor (Homo sapiens), sequence (P34981 whole entry, looked up): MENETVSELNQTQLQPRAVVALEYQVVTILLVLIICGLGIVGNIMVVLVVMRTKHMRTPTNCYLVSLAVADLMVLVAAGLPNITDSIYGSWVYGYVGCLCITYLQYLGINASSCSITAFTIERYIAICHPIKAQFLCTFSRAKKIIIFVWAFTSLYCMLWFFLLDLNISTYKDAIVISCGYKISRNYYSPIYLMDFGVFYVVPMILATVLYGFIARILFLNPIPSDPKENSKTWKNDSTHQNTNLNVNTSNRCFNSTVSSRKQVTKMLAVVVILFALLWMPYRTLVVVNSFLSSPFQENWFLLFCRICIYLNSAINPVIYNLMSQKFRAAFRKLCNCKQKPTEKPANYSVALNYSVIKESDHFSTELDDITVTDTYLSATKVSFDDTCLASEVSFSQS
Progesterone receptor (Homo sapiens), sequence (P06401 whole entry, looked up): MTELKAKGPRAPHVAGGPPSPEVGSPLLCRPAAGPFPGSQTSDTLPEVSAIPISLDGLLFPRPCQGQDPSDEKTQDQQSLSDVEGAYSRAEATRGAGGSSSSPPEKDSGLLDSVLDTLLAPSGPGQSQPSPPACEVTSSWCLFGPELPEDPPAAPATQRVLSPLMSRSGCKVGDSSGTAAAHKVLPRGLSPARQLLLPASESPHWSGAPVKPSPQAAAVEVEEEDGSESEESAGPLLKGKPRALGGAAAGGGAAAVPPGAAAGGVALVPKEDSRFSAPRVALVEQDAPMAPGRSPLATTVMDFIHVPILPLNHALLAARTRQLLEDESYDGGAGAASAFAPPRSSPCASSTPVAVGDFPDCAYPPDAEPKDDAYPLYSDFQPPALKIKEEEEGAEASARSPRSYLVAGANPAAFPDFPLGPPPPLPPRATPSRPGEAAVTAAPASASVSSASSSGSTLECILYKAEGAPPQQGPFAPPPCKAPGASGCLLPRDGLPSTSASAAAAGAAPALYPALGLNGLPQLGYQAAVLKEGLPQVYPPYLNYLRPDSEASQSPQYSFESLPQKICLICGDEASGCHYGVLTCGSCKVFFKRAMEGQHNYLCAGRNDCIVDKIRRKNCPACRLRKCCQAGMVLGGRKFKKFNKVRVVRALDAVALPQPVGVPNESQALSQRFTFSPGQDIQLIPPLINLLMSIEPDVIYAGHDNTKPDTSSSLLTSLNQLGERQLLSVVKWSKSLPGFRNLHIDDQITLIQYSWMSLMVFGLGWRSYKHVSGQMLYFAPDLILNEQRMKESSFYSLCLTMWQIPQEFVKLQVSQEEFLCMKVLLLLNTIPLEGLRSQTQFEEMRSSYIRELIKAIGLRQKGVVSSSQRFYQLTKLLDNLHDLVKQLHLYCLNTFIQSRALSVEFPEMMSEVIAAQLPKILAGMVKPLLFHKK
Nuclear receptor subfamily 1 group I member 2 (Homo sapiens), sequence (O75469 whole entry, looked up): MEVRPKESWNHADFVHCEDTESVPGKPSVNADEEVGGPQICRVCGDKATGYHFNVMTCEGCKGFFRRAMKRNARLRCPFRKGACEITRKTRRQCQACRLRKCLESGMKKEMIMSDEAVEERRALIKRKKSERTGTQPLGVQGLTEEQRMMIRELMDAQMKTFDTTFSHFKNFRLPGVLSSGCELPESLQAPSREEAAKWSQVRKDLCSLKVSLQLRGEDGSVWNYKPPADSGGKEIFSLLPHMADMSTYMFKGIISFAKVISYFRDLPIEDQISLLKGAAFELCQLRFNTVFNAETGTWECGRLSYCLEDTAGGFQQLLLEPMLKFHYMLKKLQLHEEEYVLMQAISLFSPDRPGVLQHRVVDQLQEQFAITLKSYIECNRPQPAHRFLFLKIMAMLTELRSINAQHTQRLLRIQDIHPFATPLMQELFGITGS
Cytochrome P450 2D6 (Homo sapiens), sequence (P10635 whole entry, looked up): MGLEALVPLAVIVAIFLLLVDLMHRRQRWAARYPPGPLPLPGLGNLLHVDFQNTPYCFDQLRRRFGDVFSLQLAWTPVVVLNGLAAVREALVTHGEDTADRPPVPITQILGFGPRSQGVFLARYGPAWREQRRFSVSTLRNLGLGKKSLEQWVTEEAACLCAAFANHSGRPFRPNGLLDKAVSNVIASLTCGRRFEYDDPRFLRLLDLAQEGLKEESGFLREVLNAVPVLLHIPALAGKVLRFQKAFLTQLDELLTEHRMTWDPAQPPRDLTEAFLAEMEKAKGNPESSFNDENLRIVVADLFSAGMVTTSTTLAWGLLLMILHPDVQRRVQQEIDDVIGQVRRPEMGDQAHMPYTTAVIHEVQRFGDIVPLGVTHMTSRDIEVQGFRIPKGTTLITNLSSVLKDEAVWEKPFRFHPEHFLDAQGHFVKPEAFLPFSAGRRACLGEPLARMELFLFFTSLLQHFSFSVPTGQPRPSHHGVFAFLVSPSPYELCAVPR

Turning to `CCCCCCCCCCCCCCC1CO1` (centres undefined), the outcome in assay [1], in assay [7], in assay [8] and in assay [10] was inactive. The Potency entry in assay [2], in [3], in assay [4], in assay [5], in [6] and in [9] was “inactive” throughout. In addition, the Potency result in [11], in [12], in assay [13], in assay [14], in assay [15] and in assay [16] was “inactive” in each case.
As for `C[Si](C)O[Si](C)(C)O[Si](C)(C)O[Si](C)C`, the call in assay [1], in [7], in assay [8] and in assay [10] was inactive. Moreover, the Potency result in assay [2], in assay [3], in [4], in assay [5], in assay [6] and in [17] was “inactive” in each case. The Potency entry in [12], in assay [13], in [14], in [15] and in [16] was “inactive” throughout.
For the compound `CC(C)(C)c1ccc(OCC2CO2)cc1` (centres undefined), the outcome in [1], in assay [7], in assay [8] and in [10] was inactive. In addition, the Potency result in assay [2], in assay [3], in [4], in [5], in [6] and in [9] was “inactive” each time. Further, the Potency result in [12] is “inactive”. The Potency in assay [11] was 55.6 µM (active); in [14] it was 35.1 µM (active).
As for `CCCCCC/C=C/C=O`, the call in assay [1], in [7], in [8] and in assay [10] was inactive. In addition, the Potency entry in assay [2], in assay [3], in assay [4], in assay [5], in assay [6] and in [9] was “inactive” throughout. Also, the Potency result in assay [11], in assay [12], in assay [13], in assay [14] and in [15] was “inactive” each time.
For `COCCO`, the compound was called inactive in [1], in assay [7], in assay [8] and in assay [10]. The Potency result in assay [2], in [3], in assay [4], in assay [5], in [6] and in assay [17] was “inactive” each time. Also, the Potency result in assay [11], in assay [12], in assay [13], in assay [14], in assay [15] and in [16] was “inactive” in each case.
With `O=C1c2cccc(O)c2C(=O)c2c(O)cc(CO)cc21`, the compound was classed as inactive in assay [1], in assay [7], in assay [8] and in assay [10]. In addition, the Potency entry in assay [2], in [3], in assay [4], in assay [5], in assay [6] and in [12] was “inactive” each time. The Potency result in assay [13] and in assay [15] was “inactive” throughout. Also, the Potency was 38.6 µM (active) in assay [17] and 8.63 µM (active) in assay [14].
